From PubChem BioAssay (Tox21)
“And” between values parts separate entries of the source, which are not always exact repeats. Equal entries are not always repeated. Results filed as inconclusive are left out. More than one record can exist for a structure, and the calls need not agree. The source made the active and inactive calls. Unless noted, the call rests on the fitted dose curve; in most records, active means well fitted curve in the direction sought with a large enough effect in the repeat runs; inconclusive means weak or mixed curves; inactive means no such curve, though single readings can be large; an effect the other way counts as inactive or inconclusive.

How the values were obtained:
[1] = qHTS assay to identify small molecule agonists of the RXR signaling pathway - cell viability counter screen (AID 1159529); further: nearly all actives have a fitted effect of over 50% in size; further: potency means the concentration at half of the fitted maximal effect;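 on activity change, negative = cytotoxicity: HEK 293T cells carrying an RXR-alpha UAS beta-lactamase reporter; series mostly up to about 77 µM; on the % scale 0 is the no-effect control and ±100 the full control effect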
Outline: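 RXR-alpha-UAS-bla HEK 293T cells in medium with 2% charcoal-stripped FBS were preincubated 5 hr, then exposed to compounds for 16 hr at 37 C. Viability was read as CellTiter-Glo luminescence after 30 min at room temperature.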

[2] = qHTS assay to identify small molecule antagonists of the retinoid acid receptor (RAR) signaling pathway - cell viability counter screen (AID 1159551); further: nearly all actives have a fitted effect of over 35% in size; further: potency means the concentration at half of the fitted maximal effect
Outline: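 C3RL4 cells were seeded overnight at 37 C, then treated with compounds plus 1 uM (final) retinol for 6 h at 37 C. Viability was read as ATP by CellTiter-Glo luminescence after 30 min at room temperature.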

[3] = qHTS assay to identify small molecule antagonists of the retinoic acid receptor (RAR) signaling pathway (AID 1159552; further: nearly all actives have a fitted effect of over 50% in size; further: potency means the concentration at half of the fitted maximal effect)
Outline: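 RARE-luc C3RL4 cells; cpds + 1 uM (final) retinol, 6 hr, 37 C/5% CO2; luciferase reagent, 30 min RT, luminescence readout. Inhibitors of retinol-driven signal scored.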

[4] = qHTS assay to identify small molecule agonists of the retinoic acid receptor (RAR) signaling pathway (AID 1159553); further: potency means the concentration at half of the fitted maximal effect
Outline: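 C3RL4 cells carrying a RARE luciferase reporter were plated overnight at 37 C, then exposed to compounds in DMSO for 6 hr at 37 C and 5% CO2. Luminescence was read 30 min after luciferase reagent addition at room temperature.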

[5] = qHTS assay to identify small molecule antagonists of the estrogen related receptor (ERR) signaling pathway from Tox21 library - cell viability counter screen (AID 1224834); further: nearly all actives have a fitted effect of over 30% in size; further: potency means the concentration at half of the fitted maximal effect
Outline: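 ERR reporter cells were plated 6 h before compound addition, then exposed to test compounds in DMSO for 17.5 h at 37 C. Viability was read as CellTiter-Fluor fluorescence after a 30-minute incubation at 37 C.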

[6] = target: Luciferin 4-monooxygenase (Photinus pyralis) (UniProt P08659); experiment: qHTS assay to identify small molecule inhibitors of firefly luciferase (AID 1224835); further: nearly all actives have a fitted effect of over 25% in size; further: potency means the concentration at half of the fitted maximal effect
Outline: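 Biochemical qHTS: compounds run as interplate titrations against purified firefly enzyme, with D-luciferin and ATP each at its KM concentration. Light output recorded by CCD imaging.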

[7] = qHTS assay to identify small molecule agonists of the constitutive androstane receptor (CAR) signaling pathway - cell viability counter screen (AID 1224836); further: nearly all actives have a fitted effect of over 45% in size; further: potency means the concentration at half of the fitted maximal effect
Outline: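 HepG2 cells stably carrying hCAR and a CYP2B6-2.2kb reporter were plated 4 h, then given compounds at 15 concentrations plus PK11195 (final 0.75 uM). After 23 h at 37 C, viability was read by CellTiter-Fluor fluorescence.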

[8] = qHTS assay to identify small molecule antagonists of the constitutive androstane receptor (CAR) signaling pathway - cell viability counter screen (AID 1224837); further: nearly all actives have a fitted effect of over 45% in size; further: potency means the concentration at half of the fitted maximal effect
Outline: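 HepG2 cells stably expressing hCAR and a CYP2B6-2.2kb reporter were plated and pre-incubated 4 hr at 37 C/5% CO2, then given compounds at 15 concentrations plus 50 nM CITCO (final). After 23 hr, viability was read by CellTiter-Fluor fluorescence.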

[9] = qHTS assay to identify small molecule antagonists of the estrogen related receptor signaling pathway with the pleiotropic PPARgamma coactivator (PGC) from Tox21 10K library - cell viability counter screen (AID 1224840; active means well fitted cell-killing curve with a large enough effect in the repeat runs, not every such curve was filed as active; further: nearly all actives have a fitted effect of over 40% in size; further: potency means the concentration at half of the fitted maximal effect)
Outline: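 PGC/ERR cells were seeded at 2,000 cells/well and left 6 hours at 37 C/5% CO2 before pin-tool addition of compounds in DMSO. After 17.5 hours at 37 C, CellTiter-Fluor was added and fluorescence read 30 minutes later.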

[10] = target: Thyrotropin receptor (Homo sapiens) (UniProt P16473); experiment: qHTS assay to identify small molecule agonists of the thyroid stimulating hormone receptor (TSHR) signaling pathway (AID 1224843; calls by dose curve; further: on the % scale 0 is the no-effect control and ±100 the full control effect; nearly all actives have a fitted effect of over 45% in size)
Outline: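 TSHR-HEK293 cells in agonist mode, 30 min room-temperature step, then cAMP measured by competitive HTRF (cAMP-d2 with anti-cAMP cryptate) after 1 h at room temperature. Tested at 15 concentrations in triplicate.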

[11] = qHTS assay to identify small molecule antagonists of the estrogen related receptor (ERR) signaling pathway - cell viability counter screen (AID 1224818);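 further: series mostly up to about 46 µM; viability measured after 17.5 h of compound exposure; on the % scale 0 is the no-effect control and ±100 the full control effect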
Outline: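 ERR reporter cells plated 6 h at 37 C/5% CO2, then compounds in DMSO pin-transferred and incubated 17.5 h at 37 C. Viability read as CellTiter-Fluor fluorescence after 30 min at 37 C.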

[12] = qHTS assay to identify small molecule agonists of the estrogen related receptor (ERR) signaling pathway (AID 1224820); further: on the % scale 0 is the no-effect control and ±100 the full control effect
Outline: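 ERR reporter cell line (from NTP), 2,000 cells/well, incubated 6 h before compound addition, then 18 h at 37 C. Luminescence measured 30 min after One-Glo reagent at room temperature.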

[13] = tested on: estrogen-related receptor alpha (ERRalpha) with PGC-1alpha coactivator, human; experiment: qHTS assay to identify small molecule antagonists of the estrogen related receptor signaling pathway with the pleiotropic PPARgamma coactivator (PGC) (AID 1224821; calls by dose curve; further: nearly all actives have a fitted effect of over 50% in size; further: potency means the concentration at half of the fitted maximal effect;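 on activity change, negative = inhibition: series mostly up to about 46 µM; on the % scale 0 is the no-effect control and ±100 the full control effect; lower luminescence signal means antagonism of PGC/ERR signalling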)
Outline: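 PGC/ERR reporter cell line, plated 6 h before compound addition, then exposed 18 h at 37 °C. Luciferase activity read by luminescence 30 min after One-Glo addition; decrease indicates antagonism.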

[14] = qHTS assay to identify small molecule agonists of the estrogen related receptor signaling pathway with the pleiotropic PPARgamma coactivator (PGC) (AID 1224823); further: on the % scale 0 is the no-effect control and ±100 the full control effect
Outline: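 PGC/ERR reporter cells seeded 6 h, then exposed to compounds (23 nL in DMSO) for 18 h at 37 C. One-Glo luciferase luminescence read after 30 min at room temperature.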

[15] = target: Nuclear receptor subfamily 1 group I member 3 (Homo sapiens) (UniProt Q14994); experiment: qHTS assay to identify small molecule antagonists of the constitutive androstane receptor (CAR) signaling pathway (AID 1224838); further: on the % scale 0 is the no-effect control and ±100 the full control effect; nearly all actives have a fitted effect of over 40% in size
Outline: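 HepG2 cells stably co-transfected with hCAR and a CYP2B6-2.2kb luciferase reporter were seeded 4 h before compound addition at 15 concentrations. Cells were stimulated with 50 nM CITCO (final) for 24 h at 37 C; luciferase luminescence was then read.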

[16] = target: Nuclear receptor subfamily 1 group I member 3 (Homo sapiens) (UniProt Q14994); experiment: qHTS assay to identify small molecule agonists of the constitutive androstane receptor (CAR) signaling pathway (AID 1224839); further: nearly all actives have a fitted effect of over 15% in size; further: potency means the concentration at half of the fitted maximal effect
Outline: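 HepG2 cells stably expressing hCAR and a CYP2B6-2.2kb luciferase reporter were treated with compounds at 15 concentrations plus 0.75 uM PK11195 (final) for 24 h at 37 C; luminescence was read after ONE-Glo addition.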

[17] = qHTS assay to identify small molecule antagonists of the estrogen related receptor signaling pathway with the pleiotropic PPARgamma coactivator (PGC) from Tox21 10K library (AID 1224841; call rule not given here; further: potency means the concentration at half of the fitted maximal effect; actives are mostly falling curves and most rising ones were filed inactive; nearly all actives have a fitted effect of over 50% in size)
Outline: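 PGC/ERR reporter cells were seeded at 2,000 cells/well and held 6 hours at 37 C/5% CO2 before pin-tool addition of compounds in DMSO. After 18 hours at 37 C, One-Glo was added and luminescence read after 30 minutes at room temperature.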

[18] = qHTS assay to identify small molecule agonists of the estrogen related receptor signaling pathway with the pleiotropic PPARgamma coactivator (PGC) from Tox21 10K library (AID 1224842); further: on the % scale 0 is the no-effect control and ±100 the full control effect; nearly all actives have a fitted effect of over 15% in size
Outline: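 PGC/ERR reporter cell line, 2,000 cells per well, incubated 6 h at 37 C before 23 nL compound in DMSO was added. After 18 h at 37 C, One-Glo luminescence read following 30 min at room temperature.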

[19] = qHTS assay to identify small molecule antagonists of the estrogen related receptor (ERR) signaling pathway (AID 1224819)
Outline: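 ERR reporter cells were plated at 2,000 cells/well and left 6 h at 37 C/5% CO2 before pin-tool transfer of compounds in DMSO. After 18 h at 37 C, One-Glo was added and luminescence was read 30 min later at room temperature.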

Sequence of Luciferin 4-monooxygenase (Photinus pyralis) (P08659 whole entry, looked up): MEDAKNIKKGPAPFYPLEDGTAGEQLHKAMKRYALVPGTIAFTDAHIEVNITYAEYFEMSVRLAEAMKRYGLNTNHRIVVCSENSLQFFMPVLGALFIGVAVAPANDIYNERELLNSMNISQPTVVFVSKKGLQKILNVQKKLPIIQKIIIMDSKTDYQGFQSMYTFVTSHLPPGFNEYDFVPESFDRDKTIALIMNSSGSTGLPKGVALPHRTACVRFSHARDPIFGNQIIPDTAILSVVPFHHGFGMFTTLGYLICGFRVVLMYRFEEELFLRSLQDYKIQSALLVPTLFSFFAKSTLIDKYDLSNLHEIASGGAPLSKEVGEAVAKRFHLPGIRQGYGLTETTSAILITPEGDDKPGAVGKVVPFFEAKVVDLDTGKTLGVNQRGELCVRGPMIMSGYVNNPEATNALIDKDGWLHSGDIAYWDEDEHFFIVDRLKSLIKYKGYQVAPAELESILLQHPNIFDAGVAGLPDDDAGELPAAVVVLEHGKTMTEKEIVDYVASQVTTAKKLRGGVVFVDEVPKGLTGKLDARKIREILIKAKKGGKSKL
Sequence of Nuclear receptor subfamily 1 group I member 3 (Homo sapiens) (Q14994 whole entry, looked up): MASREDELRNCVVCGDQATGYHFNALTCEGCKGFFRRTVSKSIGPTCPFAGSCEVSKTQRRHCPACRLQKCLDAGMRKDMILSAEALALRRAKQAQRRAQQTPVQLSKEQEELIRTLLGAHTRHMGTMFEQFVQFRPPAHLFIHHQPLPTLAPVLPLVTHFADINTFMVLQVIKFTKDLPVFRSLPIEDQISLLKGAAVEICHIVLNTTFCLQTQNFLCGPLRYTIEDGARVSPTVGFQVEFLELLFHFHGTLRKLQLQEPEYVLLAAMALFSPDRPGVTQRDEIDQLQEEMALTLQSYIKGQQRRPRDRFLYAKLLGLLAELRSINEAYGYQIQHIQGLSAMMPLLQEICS
Sequence of Thyrotropin receptor (Homo sapiens) (P16473 whole entry, looked up): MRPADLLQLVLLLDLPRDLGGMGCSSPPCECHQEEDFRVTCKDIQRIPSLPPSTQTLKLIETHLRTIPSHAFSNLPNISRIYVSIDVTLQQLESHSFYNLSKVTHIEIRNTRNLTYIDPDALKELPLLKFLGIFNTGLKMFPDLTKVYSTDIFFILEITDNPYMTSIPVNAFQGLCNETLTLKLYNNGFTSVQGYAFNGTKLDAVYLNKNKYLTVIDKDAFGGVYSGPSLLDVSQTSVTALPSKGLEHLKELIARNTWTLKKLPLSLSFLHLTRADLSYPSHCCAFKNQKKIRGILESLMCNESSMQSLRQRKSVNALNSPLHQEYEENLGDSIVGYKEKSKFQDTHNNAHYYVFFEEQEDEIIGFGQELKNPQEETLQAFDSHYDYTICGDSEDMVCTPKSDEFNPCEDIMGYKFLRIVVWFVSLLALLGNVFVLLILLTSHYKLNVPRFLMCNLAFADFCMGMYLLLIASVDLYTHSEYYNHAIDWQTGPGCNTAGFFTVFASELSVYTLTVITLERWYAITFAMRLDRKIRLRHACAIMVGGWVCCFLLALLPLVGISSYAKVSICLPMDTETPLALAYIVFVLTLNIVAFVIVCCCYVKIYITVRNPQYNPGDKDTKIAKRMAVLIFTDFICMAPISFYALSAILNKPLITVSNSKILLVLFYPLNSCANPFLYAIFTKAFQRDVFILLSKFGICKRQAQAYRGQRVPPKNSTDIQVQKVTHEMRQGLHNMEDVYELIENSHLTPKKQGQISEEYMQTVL

O=C(OCC(COC(=O)c1ccccc1)(COC(=O)c1ccccc1)COC(=O)c1ccccc1)c1ccccc1
inactive: Potency [1] | Potency [2] | Potency [3] | Potency [4] | Potency [5] | Potency [6] | Potency [7] | Potency [8] | Potency [9] | Potency [10]

CC(C)(C)C(=O)OCOC(=O)C1N2C(=O)CC2S(=O)(=O)C1(C)C (stereo unspecified)
inactive: Potency [1] | Potency [2] | Potency [3] | Potency [4] | Potency [5] | Potency [6] | Potency [7] | Potency [8] | Potency [9] | Potency [10]

CCCC1O[C@@H]2C[C@H]3[C@@H]4CCC5=CC(=O)C=C[C@]5(C)[C@H]4[C@@H](O)C[C@]3(C)[C@]2(C(=O)CO)O1 (stereo partly specified)
active: Potency [3] 48.6 µM | Potency [17] 48.6 µM
inactive: Potency [1] | Potency [2] | Potency [4] | Potency [11] | outcome [12] | Potency [13] | outcome [14] | Potency [6] | Potency [7] | Potency [8] | Potency [15] | Potency [16] | Potency [9] | Potency [18]

CC(NN)c1ccccc1 (stereo unspecified)
inactive: activity change, negative = cytotoxicity [1] -0.339% [at 15.8 µM] | activity change, negative = cytotoxicity [2] 1.08% [at 19 µM] | activity, negative = inhibition [3] 37.3% [at 19 µM] | Potency [4] | viability change, negative = cytotoxic [5] 6.9% [at 19 µM] | activity change, negative = inhibition [6] -10.4% [at 23.6 µM] | viability change, negative = cytotoxic [7] -0.8% [at 19 µM] | activity change, negative = cytotoxicity [8] 5.95% [at 19 µM] | activity, negative = inhibition [15] 27.3% [at 19 µM] | activation [10] -0.741% [at 19 µM]

Nc1c(Cl)cc(Cl)cc1Cl
inactive: Potency [1] | Potency [2] | Potency [3] | Potency [4] | Potency [5] | Potency [6] | Potency [7] | Potency [8] | Potency [15] | Potency [16] | Potency [10]

Cc1ccc2oc(CN(Cc3ccccc3)C(=O)Nc3c(F)cc(F)cc3F)c(-c3ccc(Cl)cc3)c2c1
inactive: Potency [1] | Potency [2] | Potency [3] | Potency [4] | Potency [6] | Potency [7] | Potency [8] | Potency [18] | Potency [10]

CC(C)(C)c1ccc(C(=O)O)cc1
active: Potency [6] 35.6 µM
inactive: Potency [1] | Potency [2] | Potency [3] | Potency [4] | Potency [5] | Potency [7] | Potency [8] | Potency [9] | Potency [10]

O=C(O)c1ccc(Cl)c(Cl)c1
inactive: Potency [1] | Potency [2] | Potency [3] | Potency [4] | Potency [5] | Potency [6] | Potency [7] | Potency [8] | Potency [15] | Potency [16] | Potency [9] | Potency [18] | Potency [10]

Clc1ccc(C(Cn2ccnc2)OCc2ccc(Sc3ccccc3)cc2)c(Cl)c1 (stereo unspecified)
inactive: Potency [1] | Potency [2] | Potency [3] | Potency [4] | Potency [6] | Potency [7] | Potency [8] | Potency [15] | Potency [16] | Potency [9] | Potency [10]

CO[Si](CCCNc1ccccc1)(OC)OC
inactive: Potency [1] | Potency [2] | Potency [3] | Potency [4] | Potency [5] | Potency [6] | Potency [7] | Potency [8] | Potency [15] | Potency [16] | Potency [10]

N=C1C=CC(=C(c2ccc(N)cc2)c2ccc(N)cc2)C=C1
active: Potency [2] 19.3 µM | Potency [3] 13.7 µM | Potency [5] 21.7 µM | Potency [6] 20 µM | Potency [7] 34.4 µM | Potency [8] 27.3 µM
inactive: Potency [1] | Potency [4] | Potency [16] | Potency [18]

C=C(C)C(=O)OCC[N+](C)(C)C
inactive: Potency [1] | Potency [2] | Potency [3] | Potency [4] | Potency [5] | Potency [6] | Potency [7] | Potency [8] | Potency [15] | Potency [10]

Clc1ccccc1C(c1ccccc1)(c1ccccc1)n1ccnc1
68.6 µM (active) and inactive: Potency [2]
active: Potency [1] 21.9 µM | Potency [3] 19.3 µM | Potency [19] 12.8 µM | Potency [13] 20.3 µM | Potency [5] 27.3 µM and 11.9 µM | Potency [9] 17.2 µM
inactive: Potency [4] | Potency [11] | outcome [12] | outcome [14] | Potency [6] | Potency [10]

O=C(Nc1cccc([N+](=O)[O-])c1)c1cc2ccccc2cc1O
active: Potency [4] 0.969 µM | Potency [5] 4.33 µM | Potency [6] 1.59 µM | Potency [8] 9.69 µM | Potency [16] 2.43 µM | Potency [9] 3.86 µM
inactive: Potency [1] | Potency [2] | Potency [3] | Potency [18] | Potency [10]

NNC(=O)c1cccc(C(=O)NN)c1
inactive: Potency [1] | Potency [2] | Potency [3] | Potency [5] | Potency [6] | Potency [7] | Potency [8] | Potency [15] | Potency [16] | Potency [9]

NNc1nc(-c2ccc([N+](=O)[O-])cc2)cs1
inactive: Potency [1] | Potency [3] | Potency [15] | Potency [16]
active: Potency [2] 43.3 µM | Potency [4] 54.5 µM | Potency [5] 6.86 µM | Potency [6] 31.7 µM | Potency [7] 54.5 µM | Potency [8] 54.5 µM | Potency [17] 48.6 µM

O=Cc1cc(O)ccc1Br
inactive: Potency [1] | Potency [2] | Potency [3] | Potency [5] | Potency [7] | Potency [8]
active: Potency [6] 57.2 µM

OCCN(CCO)c1nc(N2CCCCC2)c2nc(N(CCO)CCO)nc(N3CCCCC3)c2n1
inactive: Potency [1] | Potency [2] | Potency [3] | Potency [4] | outcome [12] | outcome [14] | Potency [6] | Potency [15] | Potency [16] | Potency [18]
active: Potency [19] 11.9 µM | Potency [17] 21.1 µM

COc1cc(-c2ccc(N=C=O)c(OC)c2)ccc1N=C=O
inactive: Potency [1] | Potency [2] | Potency [3] | Potency [4] | Potency [5] | Potency [6] | Potency [7] | Potency [8] | Potency [15] | Potency [16] | Potency [9]
